We go through five compounds from PubChem BioAssay.

The test system of assay [1] is PRMT1 (protein arginine N-methyltransferase 1). Kind of assay: small molecules binding arginine methyltransferase PRMT1 – biochemical, small-molecule microarray, 635 nm fluorescence, primary screen (AID 1088).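 Also: binding of Prmt1 protein to compounds spotted on small-molecule microarray slides.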 Conditions: higher = more signal.
Assay [2] is described as follows: growth effects on S. cerevisiae YJM789 – YJM789 clinical isolate, OD600, 24 h, basal, primary screen (AID 1089).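 Also: growth of clinical yeast isolate S. cerevisiae YJM 789 seeded 1000 cells per well; test concentration not given here.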 The settings on record: higher = more signal, called active from +8 up or from −8 down.
A short description of assay [3]: S. pombe growth modifiers, basal conditions – strain 972, OD600, 24 h, no modulator, primary screen (AID 1090).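 Also: basal condition with compound alone and no growth modifier present; test concentration not given here.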 Conditions: S. pombe 972 growth, higher = more signal, called active from +8 up or from −8 down.
Assay [4] in a line: budding yeast growth modifiers under rapamycin – strain BY4716, OD600, 96 h, primary screen (AID 1091). Also: test concentration not given here. The settings on record: S. cerevisiae BY4716 + rapamycin, higher = more signal, called active from +8 up or from −8 down.
In assay [5] the target is Torsin-1A-interacting protein 2 (Homo sapiens) (UniProt Q8NFQ8). Briefly: small molecules binding lysate-expressed LULL1 – cell lysate, human LULL1 lysate, 635/667 nm fluorescence, primary screen (AID 1092).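 Also: probe is lysate of COS7 cells overexpressing human LULL1; score merges per-feature 667 nm fluorescence with signal-to-noise.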 Conditions: small-molecule microarray, hLULL1 lysate binding, 635 nm fluorescence; higher = more signal.
Assay [6] in a line: optical density change of DRC41 E. coli – strain DRC41, OD650, 24 h, E. coli filamentation project, primary screen (AID 1093).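 Also: MC1000 strain lacking acrAB efflux and sulA so SOS filamentation is blocked; test concentration not given here.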 The settings on record: E. coli DRC41 growth, higher = more signal, called active from +8 up or from −8 down.
Assay [7] can be described thus: probe aLefty2 binding to arrayed compounds – biochemical, biotinylated probe, 635/667 nm fluorescence, primary screen (AID 1094).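 Also: score merges spot fluorescence near 667 nm with spot signal-to-noise ratio.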 Conditions: small-molecule microarray, higher = more signal.
For assay [8], the system named is Noggin (protein binding on small-molecule microarray). Kind of assay: small molecules binding Noggin protein – biochemical, 635/667 nm fluorescence, primary screen (AID 1095).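 Also: score merges 667 nm feature fluorescence with signal to noise over triplicate slides.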 The settings on record: 635 nm fluorescence, higher = more signal.
For assay [9], the target named is Neurogenic locus notch homolog protein 3 (Homo sapiens) (UniProt Q9UM47). Kind of assay: small molecules binding NOTCH3 protein – biochemical, 635/667 nm fluorescence, primary screen (AID 1096). Conditions: small-molecule microarray, 635 nm fluorescence, higher = more signal.
The nature of assay [10]: probe aEGFR binding to arrayed compounds – biochemical, biotinylated probe, 635/667 nm fluorescence, primary screen (AID 1097).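 Also: probe is a biotinylated anti-EGFR antibody binding compounds printed on slides; score combines fluorescence near 667 nm and signal to noise of each spot.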 Conditions: small-molecule microarray, higher = more signal.
The subject of assay [11] is Plasmodium falciparum Sir2 (PF13_0152, Sir2A). Kind of assay: Plasmodium falciparum Sir2A binding compounds – biochemical, small-molecule microarray, 635 nm fluorescence, primary screen (AID 1098).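 Also: score merges spot fluorescence intensity with its signal-to-noise ratio.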 The settings on record: fluorescence 635 nm, higher = more signal.
Assay [12] is described as follows: probe aDKK1 binding to arrayed compounds – biochemical, biotinylated probe, 635/667 nm fluorescence, primary screen (AID 1099).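 Also: score merges 667nm spot fluorescence with signal to noise across triplicate slides; reference of the scale not given here.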 Conditions: small-molecule microarray, higher = more signal.
Assay [13] can be described thus: probe aCHRDL2 binding to arrayed compounds – biochemical, biotinylated probe, 635/667 nm fluorescence, primary screen (AID 1100). Conditions: small-molecule microarray, higher = more signal.
The nature of assay [14]: change in splice reporter luminescence, either direction, cell-based, HEK293, spliceosome inhibition project, primary screen (AID 1101).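 Also: HEK293 cells carrying a splicing-competent luciferase reporter gene; test concentration not given here.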 Conditions: HEK293 splicing luciferase reporter, 24 h, higher = more signal, called active from +8 up or from −8 down. A general note: Reporter assays use an easily measured gene product as a stand-in for the process of interest.
Assay [15] deals with Fibroblast growth factor 10 (Homo sapiens) (UniProt O15520). Kind of assay: compounds binding fibroblast growth factor 10 – biochemical, small-molecule microarray, 635 nm fluorescence, primary screen (AID 1102). Conditions: FGF10 binding, fluorescence 635 nm, higher = more signal.
Assay [16] concerns glycogen synthase kinase-3 (GSK3A per assay name; protocol says GSK3B). Kind of assay: compounds binding glycogen synthase kinase-3 – biochemical, small-molecule microarray, 635 nm fluorescence, GSK3A, primary screen (AID 1103). Also: the record names both GSK3A and GSK3B. The settings on record: fluorescence 635 nm, higher = more signal.
The target in assay [17] is Epidermal growth factor receptor (Homo sapiens) (UniProt P00533). Kind of assay: compounds binding epidermal growth factor receptor – biochemical, small-molecule microarray, 635 nm fluorescence, primary screen (AID 1104).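 Also: score merges 667 nm emission intensity with spot signal to noise over triplicate slides.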 Conditions: EGFR binding, higher = more signal.
Assay [18] concerns the target Follistatin-related protein 3 (Homo sapiens) (UniProt O95633). Briefly: compounds binding follistatin-related protein 3 – biochemical, small-molecule microarray, 635 nm fluorescence, primary screen (AID 1105).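 Also: score merges emission near 667 nm and signal to noise per printed spot across three slides.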 Conditions: FSTL3 binding, higher = more signal.
Assay [19] deals with Dickkopf-related protein 1 (Homo sapiens) (UniProt O94907). Kind of assay: small molecules binding DKK1 protein – biochemical, small-molecule microarray, 635 nm fluorescence scan, primary screen (AID 1106).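 Also: score merges emission near 667 nm with signal to noise over three replicate slides.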 The settings on record: higher = more signal.
Assay [20] has as its system Inhibin beta A chain (activin A). Briefly: small molecules binding activin A – biochemical, small-molecule microarray, 635 nm fluorescence scan, primary screen (AID 1107).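 Also: mouse activin A protein probed at 4.33 µg/mL on printed slides; score merges bound-protein fluorescence near 667 nm with spot signal-to-noise.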 The settings on record: INHBA, higher = more signal.

Molecules are shown by their SMILES. The source made the active and inactive calls.

Follistatin-related protein 3 (Homo sapiens), sequence (O95633 whole entry, looked up): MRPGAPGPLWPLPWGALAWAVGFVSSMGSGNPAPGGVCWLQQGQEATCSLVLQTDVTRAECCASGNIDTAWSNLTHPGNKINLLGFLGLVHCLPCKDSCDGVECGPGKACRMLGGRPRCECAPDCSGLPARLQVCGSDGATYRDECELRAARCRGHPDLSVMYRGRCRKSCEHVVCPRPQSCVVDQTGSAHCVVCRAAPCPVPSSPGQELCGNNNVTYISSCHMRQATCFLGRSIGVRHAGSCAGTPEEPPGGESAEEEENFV
Neurogenic locus notch homolog protein 3 (Homo sapiens), sequence (Q9UM47 whole entry, looked up): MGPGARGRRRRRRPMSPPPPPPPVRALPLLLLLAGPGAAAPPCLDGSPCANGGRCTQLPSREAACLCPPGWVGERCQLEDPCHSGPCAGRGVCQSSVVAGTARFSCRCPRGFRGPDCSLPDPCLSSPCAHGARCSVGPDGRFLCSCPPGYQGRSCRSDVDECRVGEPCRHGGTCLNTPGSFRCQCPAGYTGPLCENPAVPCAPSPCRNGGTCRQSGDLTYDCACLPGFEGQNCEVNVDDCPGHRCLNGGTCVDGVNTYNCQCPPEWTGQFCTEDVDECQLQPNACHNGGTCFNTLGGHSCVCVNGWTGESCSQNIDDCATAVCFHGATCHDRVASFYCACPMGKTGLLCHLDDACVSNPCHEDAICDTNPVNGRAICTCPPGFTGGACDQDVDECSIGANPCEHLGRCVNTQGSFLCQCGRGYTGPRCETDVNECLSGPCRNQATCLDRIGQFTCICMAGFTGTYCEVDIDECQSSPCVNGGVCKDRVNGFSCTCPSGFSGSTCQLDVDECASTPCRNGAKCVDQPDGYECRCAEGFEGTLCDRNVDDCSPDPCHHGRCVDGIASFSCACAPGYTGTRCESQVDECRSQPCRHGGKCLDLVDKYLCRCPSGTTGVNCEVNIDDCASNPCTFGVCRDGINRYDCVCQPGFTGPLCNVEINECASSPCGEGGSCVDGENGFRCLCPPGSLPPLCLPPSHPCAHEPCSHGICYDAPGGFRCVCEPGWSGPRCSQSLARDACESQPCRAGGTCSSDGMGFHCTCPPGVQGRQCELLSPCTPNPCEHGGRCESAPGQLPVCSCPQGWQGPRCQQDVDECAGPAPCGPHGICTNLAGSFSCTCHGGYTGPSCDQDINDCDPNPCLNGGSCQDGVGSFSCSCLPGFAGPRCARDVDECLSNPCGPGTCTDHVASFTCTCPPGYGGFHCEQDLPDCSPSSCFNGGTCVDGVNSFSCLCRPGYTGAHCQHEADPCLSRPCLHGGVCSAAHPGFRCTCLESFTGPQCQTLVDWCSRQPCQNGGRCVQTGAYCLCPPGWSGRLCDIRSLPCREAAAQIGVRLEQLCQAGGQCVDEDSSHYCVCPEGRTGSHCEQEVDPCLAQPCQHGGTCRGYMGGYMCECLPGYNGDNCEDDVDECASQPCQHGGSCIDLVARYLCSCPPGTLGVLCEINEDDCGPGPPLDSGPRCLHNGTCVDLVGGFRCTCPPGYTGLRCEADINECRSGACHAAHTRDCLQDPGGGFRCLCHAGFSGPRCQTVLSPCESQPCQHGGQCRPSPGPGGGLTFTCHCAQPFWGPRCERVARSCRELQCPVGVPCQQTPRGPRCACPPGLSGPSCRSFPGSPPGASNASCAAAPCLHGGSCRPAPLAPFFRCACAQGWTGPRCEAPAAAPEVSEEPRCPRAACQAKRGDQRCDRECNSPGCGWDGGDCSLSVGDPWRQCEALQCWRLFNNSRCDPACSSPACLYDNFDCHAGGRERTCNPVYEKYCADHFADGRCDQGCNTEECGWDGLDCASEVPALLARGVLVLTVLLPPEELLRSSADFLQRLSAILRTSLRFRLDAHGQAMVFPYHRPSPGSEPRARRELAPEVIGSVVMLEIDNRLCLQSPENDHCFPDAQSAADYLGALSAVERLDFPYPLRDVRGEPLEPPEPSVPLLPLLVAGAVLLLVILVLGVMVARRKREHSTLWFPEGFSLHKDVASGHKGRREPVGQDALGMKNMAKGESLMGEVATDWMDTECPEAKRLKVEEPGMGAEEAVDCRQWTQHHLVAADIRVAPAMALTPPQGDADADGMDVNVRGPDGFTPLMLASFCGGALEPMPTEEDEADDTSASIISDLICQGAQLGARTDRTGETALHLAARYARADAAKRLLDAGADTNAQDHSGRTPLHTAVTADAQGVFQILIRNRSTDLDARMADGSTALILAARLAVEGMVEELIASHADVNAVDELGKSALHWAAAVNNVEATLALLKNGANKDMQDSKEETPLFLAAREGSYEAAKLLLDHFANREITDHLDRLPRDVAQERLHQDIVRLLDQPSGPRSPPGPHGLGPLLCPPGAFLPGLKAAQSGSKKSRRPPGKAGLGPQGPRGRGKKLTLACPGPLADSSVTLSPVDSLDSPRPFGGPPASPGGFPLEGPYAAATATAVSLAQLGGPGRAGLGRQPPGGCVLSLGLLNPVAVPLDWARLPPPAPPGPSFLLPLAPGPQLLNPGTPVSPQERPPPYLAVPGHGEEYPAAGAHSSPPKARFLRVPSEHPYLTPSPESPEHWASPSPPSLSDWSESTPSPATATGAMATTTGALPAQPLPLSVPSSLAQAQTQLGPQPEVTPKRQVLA
Torsin-1A-interacting protein 2 (Homo sapiens), sequence (Q8NFQ8 whole entry, looked up): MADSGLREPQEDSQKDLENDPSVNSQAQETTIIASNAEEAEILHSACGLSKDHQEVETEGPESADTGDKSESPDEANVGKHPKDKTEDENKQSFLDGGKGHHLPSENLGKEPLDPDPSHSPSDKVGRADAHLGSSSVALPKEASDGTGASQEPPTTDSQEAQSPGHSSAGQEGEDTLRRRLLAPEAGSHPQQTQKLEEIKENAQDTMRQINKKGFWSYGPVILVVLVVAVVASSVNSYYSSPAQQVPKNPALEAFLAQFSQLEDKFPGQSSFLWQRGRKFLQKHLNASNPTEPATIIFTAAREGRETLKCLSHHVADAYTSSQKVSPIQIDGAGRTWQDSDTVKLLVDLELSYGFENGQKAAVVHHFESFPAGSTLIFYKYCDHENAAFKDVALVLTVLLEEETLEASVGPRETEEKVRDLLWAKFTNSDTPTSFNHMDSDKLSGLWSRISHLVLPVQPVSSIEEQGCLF
Epidermal growth factor receptor (Homo sapiens), sequence (P00533 whole entry, looked up): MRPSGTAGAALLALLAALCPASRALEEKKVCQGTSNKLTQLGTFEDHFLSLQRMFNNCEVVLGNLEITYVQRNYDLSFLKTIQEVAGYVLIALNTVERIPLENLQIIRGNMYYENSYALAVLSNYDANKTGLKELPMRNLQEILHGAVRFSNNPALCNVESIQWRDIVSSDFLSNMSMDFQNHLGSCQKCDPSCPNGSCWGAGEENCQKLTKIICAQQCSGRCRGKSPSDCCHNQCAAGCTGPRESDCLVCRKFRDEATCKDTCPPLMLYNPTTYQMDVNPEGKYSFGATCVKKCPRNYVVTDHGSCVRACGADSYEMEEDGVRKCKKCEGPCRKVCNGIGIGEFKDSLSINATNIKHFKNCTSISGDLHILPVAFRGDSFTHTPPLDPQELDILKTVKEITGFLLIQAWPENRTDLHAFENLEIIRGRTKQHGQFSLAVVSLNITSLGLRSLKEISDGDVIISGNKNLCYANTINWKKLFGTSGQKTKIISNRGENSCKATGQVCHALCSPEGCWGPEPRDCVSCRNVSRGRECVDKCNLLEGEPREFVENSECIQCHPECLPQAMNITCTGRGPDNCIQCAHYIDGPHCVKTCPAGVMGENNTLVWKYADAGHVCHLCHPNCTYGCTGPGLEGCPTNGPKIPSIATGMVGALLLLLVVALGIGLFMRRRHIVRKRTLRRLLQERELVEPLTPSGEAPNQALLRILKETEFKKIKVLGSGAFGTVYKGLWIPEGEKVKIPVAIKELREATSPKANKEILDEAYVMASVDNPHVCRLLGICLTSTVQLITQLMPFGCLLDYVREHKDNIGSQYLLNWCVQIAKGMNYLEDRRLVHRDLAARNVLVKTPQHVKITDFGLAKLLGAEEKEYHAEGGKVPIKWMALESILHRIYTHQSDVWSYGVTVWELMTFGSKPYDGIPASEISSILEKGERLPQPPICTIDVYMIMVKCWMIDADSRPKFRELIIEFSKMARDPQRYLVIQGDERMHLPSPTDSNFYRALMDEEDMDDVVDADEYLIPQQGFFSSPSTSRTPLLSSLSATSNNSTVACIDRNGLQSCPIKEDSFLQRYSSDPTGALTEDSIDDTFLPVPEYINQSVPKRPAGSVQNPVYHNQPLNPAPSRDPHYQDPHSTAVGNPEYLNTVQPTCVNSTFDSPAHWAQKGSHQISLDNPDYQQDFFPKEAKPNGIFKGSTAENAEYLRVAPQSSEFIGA
Dickkopf-related protein 1 (Homo sapiens), sequence (O94907 whole entry, looked up): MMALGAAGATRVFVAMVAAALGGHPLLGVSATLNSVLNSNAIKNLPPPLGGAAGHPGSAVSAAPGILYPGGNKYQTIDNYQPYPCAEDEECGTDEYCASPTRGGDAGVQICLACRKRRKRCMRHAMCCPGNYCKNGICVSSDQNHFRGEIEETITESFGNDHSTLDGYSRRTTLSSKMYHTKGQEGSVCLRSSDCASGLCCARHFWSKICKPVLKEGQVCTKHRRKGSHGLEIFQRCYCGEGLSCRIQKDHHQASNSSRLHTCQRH
Fibroblast growth factor 10 (Homo sapiens), sequence (O15520 whole entry, looked up): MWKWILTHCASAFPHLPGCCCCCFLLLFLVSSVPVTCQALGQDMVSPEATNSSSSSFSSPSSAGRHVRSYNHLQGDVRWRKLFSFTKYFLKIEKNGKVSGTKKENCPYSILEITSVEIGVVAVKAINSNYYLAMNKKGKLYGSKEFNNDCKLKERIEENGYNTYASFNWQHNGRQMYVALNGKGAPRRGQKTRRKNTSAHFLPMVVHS

For the compound `CN1C(=O)C2C=CC(C(O)c3ccc(N(C)C)cc3)N(Nc3ccc([N+](=O)[O-])cc3[N+](=O)[O-])C2C1=O` (stereo not given), the composite z-score in assay [1] was determined as 1.1; in [5] it was 2.77; in [7] it was 0.452; in assay [8], 0.0496; in assay [9], 1.1; in assay [10], 0.335. The composite z-score in [11] worked out at 1.27; in [12], 1.17; in assay [13], 0.33; in assay [15], 0.887; in assay [16], 1.2; in [17], 0.737. In addition, the values for the composite z-score in assay [18], in [19] and in assay [20] were 1.2, 0.137 and 1.49, respectively. Moreover, the z-score is 0.0069 (inactive) in assay [2]; -0.0787 (inactive) in [3]; -0.183 (inactive) in assay [4]; -0.465 (inactive) in [6]; 1.16 (inactive) in [14].

`O=C1OCCC=C[C@H]2OC34C=CCN(Cc5ccccc5)C(=O)[C@H]3N(CCO)C(=O)[C@@H]4C12` (stereo not given in full): the composite z-score in assay [1] was -1.05; in assay [5], -0.89; in assay [7], -0.172; in assay [8], -0.526; in [9], -0.634; in assay [10], -0.304. Besides, the composite z-score was -0.37 in assay [11]; -0.273 in [12]; 0.0184 in [13]; -0.835 in [15]; -0.958 in assay [16]; -0.844 in assay [17]. For the same compound, the results for the composite z-score in assay [18], in assay [19] and in [20] were -0.376, -0.46 and 1.02, respectively. In addition, the z-score in assay [2] is -2.04 (inactive); in assay [3] it was -4.14 (inactive); in [4], -1.5 (inactive); in assay [6], 2.71 (inactive); in assay [14], -2.82 (inactive).

On to `COCCOC(=O)N1C(=O)[C@@]2(c3ccccc31)[C@H](C(=O)N1CCc3cc(OC)c(OC)cc3C1)[C@H]1C(=O)O[C@H](c3ccccc3)[C@H](c3ccccc3)N1[C@@H]2c1ccccc1OCCO`, for which the composite z-score in [1] was 1.48; in [5], 2.14; in assay [7] it was 0.0261; in assay [8], 1.03; in assay [9] it was 1.07; in assay [10], -0.0717. Further, the composite z-score in [11] was found to be 1; in assay [12], 0.401; in [13] it was 0.339; in assay [15] it was 0.626; in [16], 1.28; in [17] it was 0.329. Also, the values for the composite z-score in [18], in [19] and in [20] were 0.606, 0.214 and 0.635, respectively. Further, the z-score in assay [2] is 0.384 (inactive); in [3] it was -0.0822 (inactive); in [4] it was 5.51 (inactive); in assay [6] it was 2.8 (inactive); in [14] it was -0.237 (inactive).

Regarding `COC(=O)Cn1c(C(=O)N2CCCC2)cc2c1C[C@H]1CN(C(=O)c3ccccc3)[C@@](Cc3ccc(OC)cc3)(C(=O)OC)[C@@H]21`, the composite z-score was -0.709 in [1]; 3.24 in assay [5]; 0.531 in [7]; -1.02 in assay [8]; 1.13 in assay [9]; 0.434 in assay [10]. For the same compound, the composite z-score was found to be 0.41 in [11]; 1.37 in assay [12]; 1.1 in assay [13]; 0.388 in assay [15]; 0.203 in [16]; 0.559 in assay [17]. For the same compound, the composite z-score in assay [18] is 0.348; in [19], -0.467; in assay [20], 1.04. Also, the z-score was 0.742 (inactive) in assay [2]; 1.39 (inactive) in assay [3]; 2.75 (inactive) in assay [4]; -0.485 (inactive) in assay [6]; -1.76 (inactive) in assay [14].

Take `CN1C2C=C(c3ccc(CO)cc3)C(C3C(=O)N(C(N)=O)C(=O)C32)C1c1cccs1` (stereo not given): the composite z-score was 0.4 in assay [1]; 0.813 in assay [5]; -0.0774 in assay [7]; 0.198 in [8]; -0.25 in assay [9]; -0.0798 in assay [10]. Also, the composite z-score is 1.41 in [11]; -0.0009 in [12]; 0.549 in assay [13]; 0.25 in assay [15]; -0.148 in [16]; 0.136 in [17]. In addition, the composite z-score in assay [18] was -0.623; in assay [19] it was -0.72; in assay [20], 1.02. Further, the z-score in [2] was 0.697 (inactive); in assay [3] it was -1.74 (inactive); in [4], 1.21 (inactive); in assay [6] it was 1.22 (inactive); in assay [14], -0.795 (inactive).
